Bioassay records: PubChem BioAssay, Sanford-Burnham Center for Chemical Genomics
Rows were chosen to be rich in hits. Some 6.3% of all compounds tested hit in one or more screens of this group.
TIM10 inh: inhibits growth of TIM10 yeast strain; S. cerevisiae TIM10 strain growth, BacTiter-Glo luminescence, 24 h; inhibition, % at 10 µM; 330,000 compounds, 1.4% hits;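 active means inhibition of 40% or more at the single tested concentration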;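 further: wild-type TIM10 isogenic control strain grown at permissive 25 °C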
MPTP inh: inhibitors of mitochondrial permeability transition pore; 360,000 compounds, 1.4% hits; AID 602449; inhibition, % at 10 µM; isolated mouse mitochondria, Ca2+ swelling absorbance, 30 min;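 active means inhibition of 50% or more, scaled per plate between neutral and stimulator controls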
tim10-1 inh: growth inhibitors of tim10-1 mutant yeast. 330,000 compounds, 2.2% hits. S. cerevisiae tim10-1 ts strain growth, BacTiter-Glo, 24 h. AID 463190. inhibition, % at 20 µM;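 active means inhibition of at least 40%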;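 further: mutant grown at 25 °C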
tim23-1 inh: inhibits growth of tim23-1 mutant yeast | S. cerevisiae tim23-1 growth, BacTiter-Glo luminescence, 24 h | inhibition, % at 20 µM | 330,000 compounds, 1.3% hits | AID 463212;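 active means growth inhibition of the mutant yeast at or above 50%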;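 further: temperature-sensitive mutant grown at 25 °C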
Mdm2-MdmX inh: inhibitors of human Mdm2/MdmX interaction. O15151+Q00987. SaOS-2 split-luciferase Mdm2/MdmX complementation, luminescence. inhibition, % at 8 µM. 330,000 compounds, 3% hits;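 active means inhibition of at least 50% at 8 µM in the primary screen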
MPTP counter: membrane potential counter-screen of mitochondrial pore inhibitors | shares compounds with MPTP inh | isolated mitochondria, Rhodamine 123 fluorescence | inhibition, % at 10 µM | 5,000 compounds, 78% hits | AID 624504; in the data active means inhibition above about 22%
MPTP abs DR: dose response confirmation of mitochondrial permeability transition pore inhibitors; shares compounds with MPTP inh; isolated mitochondria swelling, absorbance; IC50, µM; 780 compounds, 58% hits; in the data active means IC50 below about 20 µM
MPTP counter DR: counter-screen for mitochondrial permeability transition pore inhibitors, dose response | IC50, µM | 780 compounds, 49% hits | shares compounds with MPTP inh | isolated mitochondria counterscreen, fluorescence read-out; in the data active means IC50 below about 80 µM
Large screens that a line does not name were inactive (follow-up assays come after a bar, where shown).

CCC(=NCCc1c[nH]c2ccccc12)c1c(O)n(C)c(=O)n(C)c1=O	MPTP inh 70 | MPTP counter 59
CCC(=NCCOc1ccc(Cl)cc1)c1c(O)n(C)c(=O)n(C)c1=O	MPTP inh 96 | MPTP counter 90
O=P(Nc1c(Cl)cccc1Cl)(c1ccccc1)c1nc2c(s1)CCCC2 (stereo unspecified)	none
CCCCOc1ccc(CCN)cc1Cl	MPTP inh 92 | MPTP counter inactive | MPTP abs DR 6.6 | MPTP counter DR inactive
COc1cc(OC)c(OC)cc1/C=C1/C(=O)NC(=O)N(Cc2ccccc2)C1=O	MPTP inh 60 | MPTP counter 37
CCCc1nc2ccccc2c(=O)n1-c1ccc(OC)cc1	none
